Screening data as filed in PubChem BioAssay.
Sm TGR inh = S. mansoni TGR enzyme inhibition | purified TGR, DTNB reduction, TNB absorbance 405 nm | Potency, µM (titrated, usually from 114 µM), inactives show top-dose activity change, negative = inhibition, most hits filed as inhibitors | actives 3% (n = 360,000) | AID 485364; further: nearly all actives have a fitted effect of over 60% in size
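Kinetic colorimetric format: TGR-catalysed, NADPH-driven DTNB reduction monitored via TNB absorbance. Enzyme dispensed at 20 nM; compound exposure 15 min at room temperature before reaction start.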
RE007 growth inh = less growth of the S. pombe RE007 Vpr strain; S. pombe RE007 Vpr strain, BacTiter-Glo ATP luminescence, 24 h; Potency, µM (top dose mostly 92.2 µM), for inactives: top-dose activity change, negative = less growth, actives largely listed as inhibitors; actives 0.21% (n = 360,000); AID 651644; active means well fitted falling curve with a large enough effect; inconclusive means small, poorly fitted or top-dose-only effect; inactive means no such curve, though single readings can be large or run the other way; further: nearly all actives have a fitted effect of over 50% in size
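Fission yeast RE007 carrying one integrated HIV-1 vpr copy, seeded at OD 0.01 in PMG+AL medium with 23 nL pinned compound. Grown 24 h at 30 degrees; viability read by BacTiter-Glo luminescence after 5 min.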
FMDV antiviral = antivirals against foot and mouth disease virus; AID 1159524; actives 1.2% (n = 410,000); FMDV antiviral cell-based qHTS; Potency, µM (top dose mostly 57.9 µM), for the others: at the top dose activity change, negative = inhibition, most hits filed as inhibitors; calls by dose curve; tested in HEK293T cells; further: read-out not given here; nearly all actives have a fitted effect of over 45% in size
Tb PYK inh = blocks Trypanosoma brucei pyruvate kinase | actives 0.12% (n = 410,000) | Potency, µM (series often up to 76.8 µM), for the others: top-dose activity, negative = inhibition, actives largely listed as inhibitors | AID 624173 | TbPYK enzyme, Kinase-Glo Plus ATP luminescence, 45 min | Q57TT1; further: nearly all actives have a fitted effect of over 50% in size
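ADP (130 uM final) triggers the TbPYK reaction after compound addition; incubation is 45 min at room temperature. Kinase-Glo Plus is then added and luminescence imaged. Normalized data are fitted to concentration-effect curves.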
* marks the source's active call; other numbers are inactive results; ? = inconclusive; . = no result shown; [ ] = dose if it differs, or a comment. This is a sample that favours compounds with a hit; in the whole collection about 3.7% have one here. Unless noted, the call rests on the fitted dose curve; in most records, active means well fitted curve in the direction sought with a large enough effect; inconclusive means small, poorly fitted or top-dose-only effect, or another doubt; inactive means no such curve, though single readings can be large; an effect the other way counts as inactive or inconclusive. On the % scale 0 is the no-effect control and ±100 the full control effect; potency means the concentration at half of the fitted maximal effect.

SMILES | Sm TGR inh | RE007 growth inh | FMDV antiviral | Tb PYK inh
COc1ccc(/C=C2/SC(c3ccc(C)cc3)=NC2=O)cc1OC | -35.9% | 0.7% | -12.2% | ?
O=[N+]([O-])c1ccc(S(=O)Cc2ccccc2)c([N+](=O)[O-])c1 (stereo not drawn) | . | 5.62µM* | 14.1µM* | 3.1%
CCOC(=O)C1CCCN(c2c(N3CCN(C)CC3)c(=O)c2=O)C1 (stereo not drawn) | 5.62µM* | -5.7% | 0.0% | -4.9%
COc1ccc(OC)c(/C=C/C(=O)N2C(=O)c3cccc(N)c3C2=O)c1 | -11.7% | -21.9% | ? | -2.3%
O=C(CN1CCN(S(=O)(=O)c2ccc(Cl)cc2)CC1)c1ccc(O)c(O)c1 | 20µM* | 0.2% | -19.5% | -23.1%
COc1cc(OC)c(/C=C2\C(=O)Nc3ccccc32)c(OC)c1 | -3.8% | 3.6%[18.4 µM] | 28.2µM* | 5.4%
CCNC(=S)Nc1ccc(C)c(S(=O)(=O)Nc2ccccc2OC)c1 | 2.82µM* | -9.5% | 43.6% | 0.5%
Cc1ccc(-c2ccc(=O)n(CC(=O)NCCc3ccc(Cl)cc3)n2)cc1 | -2.7% | . | -1.3% | 1.4%
COc1cccc(CNC(=O)CC2C(=O)NCCN2CCCc2ccccc2)c1 (stereo not drawn) | -25.8% | 3.0% | -5.9% | -4.1%
COc1ccc(NC(=O)CCl)cn1 | 14.1µM* | . | . | .
Cc1ccc([N+](=O)[O-])cc1NC(=S)NC(=O)C(C)(C)C | 44.7µM* | -9.4% | . | -5.9%
CC(C)c1ccc(C2Sc3ccccc3NC3=C2C(=O)c2ccccc23)cc1 (stereo not drawn) | 0.8% | . | 7.94µM* | -3.6%
CCOC(=O)C1CCN(C2CC(=O)N(c3ccc(OCC)cc3)C2=O)CC1 (stereo not drawn) | 50.1µM* | 17.8µM* | -11.3% | 4.3%
CS(=O)(=O)N1CCc2cc(C(=O)Nc3cccc(F)c3)ccc21 | 0.1% | . | 19.1% | -6.3%
Cc1cc(=O)n2nc(N(C)CC(=O)NCc3cccc(Br)c3)sc2n1 | 1.6% | . | -19.7% | -3.6%
O=C(O)c1cc(N/N=C/c2ccc3c(c2)OCCO3)ccc1Cl | -19.2% | 19.8% | 2.51µM* | -7.0%
CC(C)n1cnc2c(NCc3ccccc3)cc(N[C@H](C)CO)cc21 | . | ? | 8.91µM* | -0.6%
CN(CC1CCOCC1)C(=O)CC1C(=O)NCCN1Cc1ccccc1F (stereo not drawn) | ? | -22.3% | -1.8% | -8.1%
O=C(c1ccc(N2CCCCC2)c([N+](=O)[O-])c1)N1CCN(c2ccccn2)CC1 | 20.9% | -0.1% | -4.8% | 0.5%
Cc1ccc(S(=O)(=O)c2nc(-c3ccco3)oc2SCc2ccc(F)cc2)cc1 | ? | . | -18.9% | -3.3%
Cc1sc2nc(C)n(/N=C/N(C)C)c(=O)c2c1C | 9.1% | 3.3% | 7.3% | 2.1%
O=C(c1ccncc1)N(Cc1ccco1)Cc1cc2ccccc2[nH]c1=O | -36.0% | -3.7% | -12.6% | 0.0%
Cc1cc(SCC(=O)OCC(=O)N2CCN(C(=O)c3ccco3)CC2)c(C)cc1Br | ? | -4.7% | . | ?
CCOC(=O)c1ccc(NC(=O)c2c(NCc3cccs3)sc3c2CCCCC3)cc1 | 14.1µM* | . | 5.8% | ?
CCOc1cc(C(=O)NC(=S)Nc2cccnc2)cc(OCC)c1OCC | 50.1µM* | -2.9% | -5.2% | 7.2%
SMILES | Sm TGR inh | RE007 growth inh | FMDV antiviral | Tb PYK inh
CC(C)Cn1c(N)c(C(=O)CSc2ccc3c(c2)OCCO3)c(=O)n(C)c1=O | 4.6% | 16.6% | 11.2µM* | -2.8%
NC(=O)C1=C[C@H](c2ccc3c(c2)OCO3)C[C@H](OCc2ccc(CO)cc2)O1 | 56.2µM* | 12.0% | 56.3% | 0.1%
CC(C)Cc1nn2c(=O)cc(COC(=O)c3cccc(NC(=O)c4cccs4)c3)nc2s1 | 4.0% | . | -0.5% | 0.3%
CC(=O)ON1C(C)(C)Cc2noc(N)c2C1(C)C | -6.9% | 6.4% | 3.3% | 4.8%
CC1=NNC(=O)/C1=C\c1cn(-c2ccccc2)nc1-c1ccc(F)cc1 | -1.5% | 2.5% | 11.2µM* | -0.4%
COC(=O)CC1C(=O)NC2CCCCC2N1C(=O)CCl (stereo not drawn) | 6.31µM* | -2.1% | ? | 1.4%
